Reference: PubChem BioAssay (NCATS)
“And” between values parts separate entries of the source, which are not always exact repeats. Equal entries are not always repeated. Results filed as inconclusive are left out. Values without a mark were called inactive. The source made the active and inactive calls. Calls come from the whole dose curve; as a rule, active = well fitted inhibition curve with a large enough effect; inconclusive = small, poorly fitted or top-dose-only effect; inactive = flat fitted curve, though single readings scatter. Where a SMILES comes first, the peptide text is derived from it. [ ]: non-standard residue; d: D form. pGlu = O=C1CC[C@@H](C(=O)O)N1

Experiments:
[1] = Drug repurposing screens with cells derived from glioblastoma tumor samples (AID 1345199); details: GBM patient neurospheres viability, ATP luminescence, 48 h; note: nearly all actives have a fitted effect of over 40% in size
Summary of the method: (§1)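 Four patient lines of CD133+ GBM neurospheres were screened at several concentrations; hits were retested in those lines plus three slower-growing GBM lines, using 48-hour treatment and ATP-based viability.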

[2] = test system: astro; assay: as above; details: viability, ATP luminescence, 48 h; series mostly up to 45.9 µM
Summary of the method: as §1

[3] = at 45.9 µM (top of the series), tumour line B
[4] = at 45.9 µM (top of the series), tumour line D
[5] = at 46 µM (top of the series), tumour line A
[6] = at 46.1 µM (top of the series), tumour line C
[7] = at 20 µM (top of the series), tumour line C
[8] = at 21.2 µM (top of the series), tumour line B
[9] = at 21.2 µM (top of the series), tumour line D
[10] = at 21.3 µM (top of the series), tumour line A
% is set by controls: 0 for no effect and ±100 for the full control effect; potency is the fitted concentration of half-maximal effect.

| SMILES | activity, negative = cell killing [1, 3] | activity, negative = cell killing [1, 4] | activity, negative = cell killing [1, 5] [%] | activity, negative = cell killing [1, 6] | Potency [2] | activity, negative = cell killing [1, 7] [%] | activity, negative = cell killing [1, 8] [%] | activity, negative = cell killing [1, 9] [%] | Potency ([1]; tumour line A) | activity, negative = cell killing [1, 10] [%] |
| --- | --- | --- | --- | --- | --- | --- | --- | --- | --- | --- |
| CC[C@H](C)[C@H](NC(=O)[C@H](Cc1ccccc1)NC(=O)[C@H](C)NC(=O)[C@H](CC(=O)O)NC(=O)[C@H](CCCCN)NC(=O)[C@H](CO)NC(=O)[C@@H]1CCCN1C(=O)[C@@H]1CCC(=O)N1)C(=O)NCC(=O)N[C@@H](CC(C)C)C(=O)N[C@@H](CCSC)C(N)=O ([pGlu]PSKDAFIGLM-NH2) | -11.4% | 13.8% | -9.58 | -14.3% | inactive |  |  |  |  |  |
| CCOC(=O)Oc1c(OC)cc(C(=O)O[C@@H]2C[C@@H]3CN4CCc5c([nH]c6cc(OC)ccc56)[C@H]4C[C@@H]3[C@H](C(=O)OC)[C@H]2OC)cc1OC |  |  |  |  | inactive | -3.41 | -4.13 | -4.51 | 5.62 µM (active) |  |
| C[C@@H]1O[C@@H]1P(=O)(O)O | -9.49% | -16.5% | -24.5 | -7.45% | inactive |  |  |  |  |  |
| COc1ccc([C@@H]2CC(=O)c3c(O)cc(O[C@@H]4O[C@H](CO[C@@H]5O[C@@H](C)[C@H](O)[C@@H](O)[C@H]5O)[C@@H](O)[C@H](O)[C@H]4O)cc3O2)cc1O |  |  |  |  | inactive | -7.12 | -4.88 | -12.7 |  | -11.4 |
| CCCCC[C@H](O)/C=C/[C@@H]1[C@H]2C/C(=C/CCCC(=O)O)O[C@H]2C[C@H]1O | -2.96% | 0.816% | -14.4 | -18.7% | inactive |  |  |  |  |  |
| NC(=O)c1ccc[n+]([C@@H]2O[C@H](COP(=O)([O-])OP(=O)(O)OC[C@H]3O[C@@H](n4cnc5c(N)ncnc54)[C@H](O)[C@@H]3O)[C@@H](O)[C@H]2O)c1 |  |  |  |  | inactive | -16.9 | 8.41 | -3.83 |  | -22.7 |
| OC1OC[C@@H](O)[C@H](O)[C@@H]1O (stereo not given in full) | -0.633% | 10.5% | -6.9 | 14.5% | inactive |  |  |  |  |  |
| C=CC1=C(C(=O)O)N2C(=O)[C@@H](NC(=O)/C(=N\O)c3csc(N)n3)[C@H]2SC1 (stereo in doubt) | 5.66% and -6.14% | -12.1% and -17.4% | -18.5 | 20.4% and -9.47% | inactive |  |  |  |  |  |
